IP6K1 inh – blocks human inositol hexakisphosphate kinase 1; IP6K1 kinase, ADP-Glo luminescence, 2 h; stronger effect = lower value; hit rate 0.81% among 140,000; Q92551; activity change, % (series mostly up to about 58 µM); AID 1645851; in the data active = activity change below about -25%; note: % is set by controls: 0 for no effect and ±100 for the full control effect
Target sequence (Q92551 whole entry, looked up): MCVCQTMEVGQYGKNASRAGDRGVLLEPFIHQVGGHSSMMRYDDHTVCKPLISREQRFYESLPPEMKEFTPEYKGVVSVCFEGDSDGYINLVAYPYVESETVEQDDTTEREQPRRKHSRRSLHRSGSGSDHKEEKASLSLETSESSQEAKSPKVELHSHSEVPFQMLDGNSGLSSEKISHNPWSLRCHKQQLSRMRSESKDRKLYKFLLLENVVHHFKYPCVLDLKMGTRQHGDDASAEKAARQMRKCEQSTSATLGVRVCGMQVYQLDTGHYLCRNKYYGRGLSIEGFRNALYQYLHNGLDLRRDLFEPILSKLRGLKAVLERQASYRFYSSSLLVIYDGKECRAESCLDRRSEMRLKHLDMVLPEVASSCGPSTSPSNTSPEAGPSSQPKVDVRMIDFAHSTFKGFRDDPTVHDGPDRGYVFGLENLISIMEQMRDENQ
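ADP-Glo luminescence measures ADP made by human IP6K1 during a 2 h RT reaction with ATP/IP6 (mix at 1.3 mM/130 uM); top library doses 57.5 and 19.1 uM final.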
KDM5B inhibitor – KDM5B demethylase inhibition; Q9UGL1; KDM5B demethylase, FDH-coupled NADH fluorescence (FDH is formaldehyde dehydrogenase); Potency, µM (highest dose often 57.7 µM), usual class: inhibitors; hit rate 2.6% among 220,000; AID 1347165; note: potency is the fitted concentration of half-maximal effect; 0% is about no effect; nearly all actives have a fitted effect of over 70% in size
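qHTS format, multiple compound concentrations. Buffer 50 mM HEPES pH 7.5/0.01% Tween-20; 200 nM KDM5BΔAP final; 10 min compound preincubation; substrate-mix levels 12.5 µM peptide, 25 µM α-KG, 0.25 mM NAD⁺; 30 min RT; ΔRFU.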
IP6K1 inh cnf – confirmation of human IP6K1 inhibitors | shares compounds with IP6K1 inh | recombinant IP6K1 kinase, ADP-Glo luminescence, 2 h | Potency, µM (titrated, usually from 49 µM), inactives show at the highest dose activity change, negative = inhibition, most hits filed as inhibitors | hit rate 13% among 1,200 | AID 1645852; note: potency is the fitted concentration of half-maximal effect; % is set by controls: 0 for no effect and ±100 for the full control effect; nearly all actives have a fitted effect of over 65% in size
An asterisk follows results filed as active; i = inactive; ? = inconclusive; · = no result shown. The list is not random: actives were taken first. Their share in the collection is about 2.8%. Unless noted, calls come from the whole dose curve; as a rule, active = well fitted inhibition curve with a large enough effect; inconclusive = small, poorly fitted or top-dose-only effect; inactive = no such curve, though single readings can be large or run the other way.

SMILES	IP6K1 inh	KDM5B inhibitor	IP6K1 inh cnf
Cc1noc(-c2nc(-c3ccc4c(c3)OCO4)no2)n1	-18	?	·
Cc1ccc(C(=O)Nc2noc3ccccc23)cc1	-55*	·	?
CCOC(=O)Cn1c(=N)n(Cc2ccc(C(C)(C)C)cc2)c2ccccc21	-27*	?	2%
CCCc1nnc(C[C@@H]2C[C@@H](C(C)C)[C@H](CNc3cccnc3)C=C2C)o1	-25*	10µM*	-5%
Cc1cccc(N2CCN(c3ccc(C(=O)O)cc3NC(=O)c3cccc(Cl)c3)CC2C)c1 (configuration not stated)	-28*	?	?
Cc1ccc(Sc2c(C)nn(C(=O)COc3ccccc3)c2C)cc1	-36*	?	?
CCc1nn(-c2ccc(OC)cc2)c(Oc2ccccc2F)c1CCC(=O)NC(C)C	-6	i	·
COc1ccc(CC(=O)Nc2ccc3n(c2=O)C[C@H]2C[C@@H]3CN(C(=O)Nc3ccc(OC)cc3)C2)cc1	-4	i	·
Cc1nc(C2CCCCN2C(=O)Nc2ccccc2F)n[nH]1 (configuration not stated)	-3	·	·
COc1ccc(CCNC(=O)CS(=O)Cc2nc(-c3ccc(C)cc3)oc2C)c(OC)c1 (configuration not stated)	-26*	?	-6%
CCOC(=O)CCNC(=O)N1CCc2c(nc(-c3ccccc3)[nH]c2=O)C1	34	i	·
O=C(Cc1ccc(F)cc1)NCCNC(=O)c1ccc(-c2cccc(C(F)(F)F)c2)cc1	11	·	·
CSc1ccccc1C(=O)Nc1ccccc1-c1ccccc1	·	i	·
COc1ccc(CCCc2nnc(SCC(=O)Nc3cccc(C)c3)o2)cc1	-33*	?	-13%
COc1ccc(CNCC(O)COc2ccc(C(C)(C)C)cc2C)cc1OC (configuration not stated)	·	i	·
O=C(NCc1ccc(F)cc1)c1ccc2nnc(C3CC3)n2c1	2	·	·
CCN(CC)CCNC(=O)c1c(C)[nH]c(/C=C2\C(=O)Nc3ccc(Cl)cc32)c1C	·	·	35%
O=C1CCN(CC(O)Cc2ccccc2)c2ccccc2CCN1Cc1ccccc1 (configuration not stated)	0	·	·
Cc1ccc(-c2nc3ccccc3c(C(=O)O)c2C)cc1	·	i	·
O=C(C1CCCN(Cc2cccc(-c3ccsc3)c2)C1)N1CCCC1 (configuration not stated)	1	·	·
O=C(O)CCc1ccc(-c2ccccc2)n1-c1ccc(C(=O)O)cc1	-27*	?	-12%
Fc1ccc(CNc2nc(-c3ccccc3C(F)(F)F)nc3ccccc23)cc1	·	·	-2%
Cc1ccc(C(=O)/C=C/c2cccc3ccccc23)o1	·	i	·
O=S(=O)(Nc1ncnc2sc3c(c12)CCC3)c1cc(F)ccc1F	·	i	·
O=C(Nc1nn(Cc2ccccc2)c2cccc(N3CCOCC3)c12)c1ccncc1	-4	i	·
SMILES	IP6K1 inh	KDM5B inhibitor	IP6K1 inh cnf
Cc1ccccc1C1=CCN(c2ncc(NC(=O)c3ccc(Cl)cc3)cc2C(=O)O)CC1	4	i	·
Cc1nn(-c2ccccc2)c2c1C(C1CC1)N(CC1CN(C(=O)c3ccccc3F)C1)C2=O (configuration not stated)	23	·	·
Cn1cc(-c2cnc3[nH]cc(CC(=O)N4CCCC4)c3c2)cn1	-16	i	·
COCCNC(=O)CC1=C2CCCCC2N(Cc2ccccc2)C1=O (configuration not stated)	-5	·	·
CC(C)Oc1ccc(CNC(=O)c2nnn3cc(-c4ccccc4)[nH]c(=O)c23)cc1	-1	?	·
O=C(O)C1=CC(=C(c2ccc(O)c(C(=O)O)c2)c2ccc(O)c(C(=O)O)c2)C=CC1=O	·	·	1.5µM*
O=C(NCc1ccccc1)c1ccc2nnc(-c3cccnc3)n2c1	20	·	·
O=C(NCc1ccco1)c1cc(-c2ccccc2F)cc2c1OCCN2Cc1cccnc1	-30*	28µM*	?
Cc1cc(CNC(=O)c2ccncc2)c2[nH]c(-c3ccccc3)c(C)c2c1	-18	i	·
COc1ccccc1Nc1ccnc(N2CCC(C(=O)NCc3cccc(C(F)(F)F)c3)CC2)n1	26	·	·
COc1ccc(-c2nc(-c3ccccc3)nc3c2CN(C(=O)C2CCCC2)CC3)cc1	-6	i	·
O=C1Nc2ccc(-c3ccccc3F)cc2C(=O)N2C[C@@H](NS(=O)(=O)c3ccc(F)cc3)C[C@@H]12	-13	i	·
Cc1cc(C)c(NC(=O)Cn2c(=O)n(-c3ccc(F)cc3)c(=O)c3c(C)c(C(=O)N(C)C)sc32)c(C)c1	-27*	i	-6%
Cc1ccc2c(n1)sc1c(=O)n(-c3cccc(C(F)(F)F)c3)nnc12	-27*	?	-17%
CCOC(=O)C1CCCN(C(=O)c2ccc3oc(-c4ccncc4Cl)nc3c2)C1 (configuration not stated)	16	·	·
COC(=O)N1CC2(Cc3ccccc3N(C(C)=O)C2)C1	-25*	i	1%
COc1ccc(-c2cccc(C(=O)NCc3ccccc3F)c2)nn1	21	·	·
Cc1cc(-c2cc3c(cn2)CN(Cc2ccc(F)c(F)c2)CCN3)ccn1	-22	i	·
COc1cc(-c2ccnc3nc(CCC4CCCC4)nn23)cc(OC)c1OC	4	?	·
O=C(c1ccc(F)cc1)N1CCCC(C(=O)N2CCC(N3CCOC3=O)CC2)C1 (configuration not stated)	-2	·	·
Cc1ccc(Nc2nc(N)c(C(=O)c3cc(C)ccc3C)s2)cc1	·	i	·
Cc1cccc(Cc2c(C)nc3nc(SCC(=O)NCc4ccc(F)cc4)nn3c2C)c1	-37*	?	?
CN1CCC2(C1)CN(CC1CCOCC1)c1ccc(C(=O)Nc3ccn(C)n3)cc12 (configuration not stated)	-10	?	·
Cc1cccc(C(=O)n2nc(-c3cccnc3)nc2NCc2ccccc2)c1	-30*	i	?
CCCc1noc(-c2cccn3c(CNC(=O)c4ccc(C(C)(C)C)cc4)nnc23)n1	3	?	·
SMILES	IP6K1 inh	KDM5B inhibitor	IP6K1 inh cnf
O=C(C1CCCN(C2CCN(c3ncnc4sccc34)CC2)C1)N1CCCC1 (configuration not stated)	-28*	?	-13%
Cc1ccccc1C(=O)N1CCC(C(=O)N2CCC(N3CCCC3=O)CC2)CC1	25	·	·
O=C(C1CCC1)N1CCC(=O)N(C2CCCC2)Cc2ccccc21	8	·	·
COC(=O)c1c(SCC(=O)Nc2cc(C)cc(C)c2)[nH]c2ccccc2c1=O	-47*	i	?
CN(C)CCOCC1(C)COc2ccc(C(=O)Nc3ccc4[nH]ccc4c3)cc2N1 (configuration not stated)	12	i	·
CN(C)C(=O)c1ccc(-c2cc3c(cn2)CN(CCc2ccccc2)CCN3)cc1	-1	?	·
O=C(NCc1ccc(N2CCOCC2)cc1)c1cc2cn(C3CC3)cc2s1	4	?	·
O=C(NCc1ccccn1)C1(CCO)CCN(c2ncccn2)C1 (configuration not stated)	17	?	·
O=C(NC1CCN(c2ccc3nnc(-c4ccccc4)n3n2)C1)c1ccc(Cl)nc1 (configuration not stated)	0	·	·
COc1ccc(S(=O)(=O)Nc2cnc3c(c2)CCC3)cc1	21	·	·
COc1cccc(NC(=O)C2CCN(S(=O)(=O)c3cc(-c4noc(C)n4)ccc3C)CC2)c1	-36*	i	-7%

Bioassay records as filed in PubChem.
